Values joined by “and” are separate entries in the source; they are usually repeats but may differ in a detail not shown here. Identical values can stand only once. Results filed as inconclusive are left out. Active and inactive are the calls of the source. Unless noted, calls follow the shape of the dose curve; as a rule, active = well fitted curve in the direction sought with a large enough effect; inconclusive = small, poorly fitted or top-dose-only effect, or another doubt; inactive = no such curve, though single readings can be large; an effect the other way counts as inactive or inconclusive.
What was measured:
[1] = target: Arylsulfatase A (Homo sapiens) (UniProt P15289); assay: qHTS screen for enhancers of Arylsulfatase A (ASA1): LOPAC Validation Assay (AID 720538)
Procedure, shortened: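 First, ASA-I179S fibroblasts from an MLD patient adhered for 6 hrs. Next, compounds were added for 48h. Then pNCS substrate (0.5mM final) with lysis buffer reacted 14h at room temperature before NaOH stop and fluorescence measurement.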

[2] = target: T1, Hexokinase-4 (Homo sapiens) + Glucokinase regulatory protein (Homo sapiens) (UniProt P35557+Q14397); assay: qHTS assay for inhibitors of recombinant human GCK-GKRP interaction: Diaphorase-coupled assay (AID 743205)
Procedure, shortened: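 Inhibitors of the GCK–GKRP complex relieve GKRP suppression of GCK, detected through a G6PDH–diaphorase cascade reducing resazurin. Human GST-GCK and FLAG-GKRP are used at 10 nM with 5 mM glucose and 0.4 mM ATP.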

[3] = target: T1, Hexokinase-4 (Homo sapiens) + Glucokinase regulatory protein (Homo sapiens); assay: qHTS assay for inhibitors of recombinant human GCK-GKRP interaction: ADP-Glo assay (AID 743206);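 also: plate controls were DMSO plus enzyme for no effect and no enzyme for full effect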
Procedure, shortened: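 GST-GCK and FLAG-GKRP (15 nM each in the dispensed mix, with 2 uM S6P) react with 0.4 mM ATP and 5 mM glucose (final) in Hepes pH 7.6 for 60 min at room temperature. ADP is measured by ADP-Glo luminescence.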

[4] = target: T1, Hexokinase-4 (Homo sapiens) + Glucokinase regulatory protein (Homo sapiens); assay: qHTS assay for inhibitors of recombinant human GCK-GKRP interaction: HTRF assay (AID 743207);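 also: 0% = DMSO with GCK present and -100% = DMSO wells lacking GCK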
Procedure, shortened: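 Steps: dispense GCK–GKRP complex (5 nM each, GST- and FLAG-tagged) with 2 uM S6P; pin in compounds; add XL665/Eu-cryptate-labelled antibodies; incubate 60 min at room temperature; read time-resolved FRET at 665 and 615 nm.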

[5] = qHTS Assay for Identifying Gametocytocidal Compounds (AID 743244); also: potency is read from the fitted curve at half-maximal effect;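 as to max response: % is scaled to controls: 0 for no effect and ±100 for the full control effect; actives lower the fluorescent signal which means gametocytes are killed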; conditions: P. falciparum 3D7 stage III-V gametocytes, alamarBlue, 72 h; max response: stronger effect = lower value
Procedure, shortened: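 Fluorescence at Ex 525/Em 598 nm, recorded 24 h after alamarBlue addition, reports residual metabolic activity of 3D7 gametocytes (stages III–V) following 72 h compound exposure at 37 °C, 5% CO2.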

[6] = qHTS for compounds that reverse cellular toxicity of Amyloid beta (A-beta) peptide in yeast: LOPAC Validation Assay (AID 720559);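 also: plate controls were DMSO for no effect and equimolar ferric chloride plus clioquinol rescue for full effect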
Procedure, shortened: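 Activity is expressed relative to DMSO and an equimolar ferric chloride/clioquinol mix. Compounds were pinned into medium with A-beta-expressing yeast, grown 48 hr at 30 C, then read by absorbance at 600 nm.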

[7] = qHTS for Activators of Parkin Expression: LOPAC Validation Assay (NLuc Reporter) (AID 720572;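 also: 0% = DMSO and 100% = positive control compound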)
Procedure, shortened: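 Parkin promoter-driven FLuc/NLuc neuronal reporter cells; 24 h plating, 7-pt dose response, 24 h at 37 C/5% CO2; FLuc then NanoLuc reagent, 10 min each, luminescence; DMSO/positive control normalized.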

[8] = qHTS for Activators of Parkin Expression: LOPAC Validation Assay (FLuc Reporter) (AID 720573;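 also: 0% = DMSO and 100% = positive control compounds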)
Procedure, shortened: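 A neuronal cell line harbouring FLuc and NLuc reporters behind the Parkin promoter was exposed to compounds for 24 h. Firefly luciferase signal, measured after 10 min with detection reagent, was scaled to DMSO and positive-control wells.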

[9] = qHTS assay for small molecule agonists of the antioxidant response element (ARE) signaling pathway measured by Nrf2-dependant transcriptional activity (AID 720636; active = well fitted curve in the direction sought with a large enough effect in the repeat runs; an effect the other way counts as inactive or inconclusive; also: % of control where 0% means no effect)
Procedure, shortened: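 ARE-luc HepG2 cells carrying an Nrf2-responsive luciferase reporter were plated in medium with 1% dialyzed FBS, left 6 hr at 37 C to attach, then exposed to compound for 16 hr. Luciferase luminescence was read after ONE-Glo addition.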

[10] = qHTS assay for small molecule agonists of the antioxidant response element (ARE) signaling pathway measured by Nrf2-dependant transcriptional activity - cell viability counter screen (AID 720653; active = well fitted curve in the direction sought with a large enough effect in the repeat runs; an effect the other way counts as inactive or inconclusive; also: % is scaled to controls: 0 for no effect and ±100 for the full control effect); conditions: ARE-bla HepG2 viability, CellTiter-Glo ATP luminescence, 16 h; max response: stronger effect = lower value
Procedure, shortened: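 Cytotoxicity counter screen: intracellular ATP quantified by CellTiter-Glo luminescence in the same ARE-bla HepG2 plates, after 16 h compound exposure and a 2 h beta-lactamase substrate step.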

[11] = qHTS assay for cell viability of HEK293 cells (AID 743288); conditions: ATP luminescence (CellTiter-Glo), 18 h; max response: stronger effect = lower value; also: nearly all actives have a fitted effect of over 50% in size; also: potency is read from the fitted curve at half-maximal effect; as to max response: % is scaled to controls: 0 for no effect and ±100 for the full control effect
Procedure, shortened: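 The Tox21 protocol used parental HEK293 cells treated for 18 h at 37 C with compounds delivered by pintool; ATP-coupled luminescence after 30 min at room temperature gave viability.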

[12] = qHTS assay for cell viability of the p53RE-bla HCT-116 cell line (AID 743292); also: % is scaled to controls: 0 for no effect and ±100 for the full control effect; nearly all actives have a fitted effect of over 55% in size
Procedure, shortened: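 CellSensor p53RE-bla HCT-116 cells, 4,000/well, preincubated 5 h at 37 C, then exposed to compounds in DMSO for 16 h at 37 C. Viability read as CellTiter-Glo luminescence (intracellular ATP) after 30 min at room temperature.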

[13] = qHTS profiling for inhibitors of Plasmodium falciparum (3D7) proliferation (AID 743322; call rule not given here;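 also: infected erythrocytes exposed to compound for 72 h before lysis; 100% = DMSO vehicle wells and 0% = 0.29 µM artemisinin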); conditions: P. falciparum 3D7 proliferation; at 28.7 µM (top of the series) unless noted
Procedure, shortened: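 Erythrocytes infected with P. falciparum (0.3% parasitemia, 2.5% hematocrit) incubated with compounds 72 h at 37 C, 5% CO2. Lysis with saponin/Triton buffer containing SYBR Green I, overnight at room temperature in the dark; DNA fluorescence (485/535 nm) normalised to 0.29 uM artemisinin and DMSO.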

[14] = qHTS profiling for inhibitors of Plasmodium falciparum (DD2) proliferation (AID 743323; call rule not given here); conditions: lower = more inhibition; at 28.7 µM (top of the series) unless noted
Procedure, shortened: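 Parasite DNA quantified by SYBR Green fluorescence (ex 485, em 535 nm) after saponin/Triton lysis and overnight dark incubation. Cultures: 0.3% parasitemia, 2.5% hematocrit, 72 h, 37 C; data scaled between DMSO and 0.29 uM artemisinin.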

[15] = qHTS profiling for inhibitors of Plasmodium falciparum (HB3) proliferation (AID 743324); conditions: Plasmodium falciparum HB3 blood-stage proliferation; at 28.7 µM (top of the series);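 also: 100% = DMSO vehicle wells and 0% = artemisinin-treated control wells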
Procedure, shortened: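 P. falciparum HB3 grown in erythrocytes (0.3% parasitemia, 2.5% hematocrit final) with compound for 72 h at 37 C, 5% CO2. Parasite DNA detected by SYBR Green after saponin/triton lysis overnight; normalized to 0.29 uM artemisinin and DMSO.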

[16] = qHTS assay for small molecule antagonists of the retinoid-related orphan receptor gamma (ROR-gamma) signaling pathway - cell viability counter screen (AID 720652; active = well fitted curve in the direction sought with a large enough effect in the repeat runs; an effect the other way counts as inactive or inconclusive;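 also: CHO reporter cells with doxycycline-induced ROR-gamma expression; compound exposure lasted 16 hr before ATP read; % is scaled to controls: 0 for no effect and ±100 for the full control effect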)
Procedure, shortened: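 Counter screen in CHO cells carrying TET-inducible ROR-gamma and an ROR response element-luciferase reporter; cells plated 5 hr, compound pinned, doxycycline added, then 16 hr at 37 C. Viability read as intracellular ATP by CellTiter-Glo luminescence.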

T1 sequence (P35557 whole entry, looked up): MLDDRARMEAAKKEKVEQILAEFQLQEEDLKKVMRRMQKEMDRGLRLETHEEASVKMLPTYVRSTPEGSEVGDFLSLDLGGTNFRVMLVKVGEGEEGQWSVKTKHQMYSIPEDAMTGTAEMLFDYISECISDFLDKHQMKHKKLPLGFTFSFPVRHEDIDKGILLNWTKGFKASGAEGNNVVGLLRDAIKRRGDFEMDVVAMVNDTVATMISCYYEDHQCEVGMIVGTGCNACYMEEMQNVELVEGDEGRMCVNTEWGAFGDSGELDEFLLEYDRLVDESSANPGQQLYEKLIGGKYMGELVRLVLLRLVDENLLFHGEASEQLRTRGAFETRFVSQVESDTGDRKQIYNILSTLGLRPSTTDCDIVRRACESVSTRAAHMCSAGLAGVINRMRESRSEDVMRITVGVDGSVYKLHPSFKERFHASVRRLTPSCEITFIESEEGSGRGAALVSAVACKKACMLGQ
T1 sequence (Q14397 whole entry, looked up): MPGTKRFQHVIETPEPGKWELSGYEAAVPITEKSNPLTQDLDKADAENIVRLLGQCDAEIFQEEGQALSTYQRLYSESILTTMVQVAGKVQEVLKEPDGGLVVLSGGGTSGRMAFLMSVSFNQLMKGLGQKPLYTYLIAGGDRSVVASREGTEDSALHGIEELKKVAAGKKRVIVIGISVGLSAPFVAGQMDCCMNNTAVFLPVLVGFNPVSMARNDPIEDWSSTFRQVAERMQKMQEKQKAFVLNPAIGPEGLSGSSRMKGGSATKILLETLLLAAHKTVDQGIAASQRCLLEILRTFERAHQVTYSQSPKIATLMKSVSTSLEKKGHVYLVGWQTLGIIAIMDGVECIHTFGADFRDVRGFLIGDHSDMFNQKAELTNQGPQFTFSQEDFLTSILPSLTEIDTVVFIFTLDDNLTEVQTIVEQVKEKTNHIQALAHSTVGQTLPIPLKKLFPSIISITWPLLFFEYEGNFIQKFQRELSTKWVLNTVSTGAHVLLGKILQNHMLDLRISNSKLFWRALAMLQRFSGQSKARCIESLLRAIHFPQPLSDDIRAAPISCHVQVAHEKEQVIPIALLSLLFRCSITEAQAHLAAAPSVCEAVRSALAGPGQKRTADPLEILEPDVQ
Sequence of Arylsulfatase A (Homo sapiens) (P15289 whole entry, looked up): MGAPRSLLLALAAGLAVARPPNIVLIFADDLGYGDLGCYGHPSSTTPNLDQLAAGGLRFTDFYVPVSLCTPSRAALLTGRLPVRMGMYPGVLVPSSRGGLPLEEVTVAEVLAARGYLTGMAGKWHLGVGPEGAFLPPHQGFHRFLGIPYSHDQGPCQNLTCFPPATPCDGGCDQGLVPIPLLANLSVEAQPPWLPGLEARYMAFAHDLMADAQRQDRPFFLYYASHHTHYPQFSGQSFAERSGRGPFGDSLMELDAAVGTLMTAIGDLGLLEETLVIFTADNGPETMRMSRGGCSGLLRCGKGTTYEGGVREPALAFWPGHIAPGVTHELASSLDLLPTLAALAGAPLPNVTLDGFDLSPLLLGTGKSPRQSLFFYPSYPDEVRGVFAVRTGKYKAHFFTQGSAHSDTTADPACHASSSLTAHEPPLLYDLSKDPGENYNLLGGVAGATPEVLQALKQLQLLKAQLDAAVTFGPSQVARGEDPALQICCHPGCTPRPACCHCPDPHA

CC1=NS(=O)(=O)c2cc(Cl)ccc2N1
inactive: Potency [1] | outcome [2] | outcome [3] | Potency [4] | max response [5] 4.85%

CN/C(=C\[N+](=O)[O-])NCCSCc1ccc(CN(C)C)o1
inactive: Potency [1] | outcome [6] | Potency [7] | outcome [8] | max response [5] 33.4%

CN(C)CCCN1c2ccccc2Sc2ccc(C(F)(F)F)cc21
inactive: outcome [6] | Potency [7] | outcome [8] | outcome [2] | outcome [3] | Potency [4]

CN1CCN(CC(=O)N2c3ccccc3C(=O)Nc3cccnc32)CC1
inactive: Potency [1] | outcome [2] | outcome [3] | Potency [4]

CC(C)NCC(O)c1cc(O)cc(O)c1 (stereo not drawn)
inactive: Potency [1] | outcome [2] | outcome [3] | Potency [4]

CCCCCCCC/C=C\CCCCCCCC(=O)NCc1ccc(O)c(OC)c1
inactive: Potency [1] | outcome [6] | outcome [8] | outcome [2] | outcome [3] | Potency [4] | max response [5] 0.654% and 9.43%

O=C(O)CN(CCOCCOCCN(CC(=O)O)CC(=O)O)CC(=O)O
inactive: outcome [6] | Potency [7] | outcome [8] | outcome [2] | outcome [3] | Potency [4]

C[C@@H](O)[C@H]1C(=O)N2C(C(=O)O)=C(SCCN=CN)C[C@H]12
inactive: outcome [6] | Potency [7] | outcome [8] | outcome [2] | outcome [3] | Potency [4]

N[C@@H](COP(=O)(O)O)C(=O)O
inactive: Potency [1] | outcome [6] | Potency [7] | outcome [8] | outcome [2] | outcome [3] | Potency [4] | max response [5] -4.33% and 12%

CN(C)CCOC(=O)COc1ccc(Cl)cc1
inactive: Potency [1] | outcome [6] | Potency [7] | outcome [8] | outcome [2] | outcome [3] | Potency [4] | max response [5] 11% and 8.28%

Fc1ccc(C(c2ccc(F)cc2)N2CCN(C/C=C/c3ccccc3)CC2)cc1
inactive: Potency [1] | outcome [2] | outcome [3] | Potency [4] | max response [5] 16.8% and 11%

CC(=O)Nc1nnc(S(N)(=O)=O)s1
inactive: outcome [6] | Potency [7] | outcome [8] | outcome [9] | max response [10] 1.81% | outcome [2] | outcome [3] | Potency [4] | max response [11] -6.47% | outcome [12]

COCCc1ccc(OCC(O)CNC(C)C)cc1 (stereo not drawn)
inactive: Potency [1] | outcome [2] | outcome [3] | Potency [4] | max response [5] -3.26% and -1.45% and -10.9%

CNCCC(Oc1ccccc1OC)c1ccccc1 (stereo not drawn)
91.8%: remaining proliferation (% of control), lower = more inhibition [15]
inactive: Potency [1] | outcome [6] | Potency [7] | outcome [8] | outcome [2] | outcome [3] | Potency [4] | max response [5] 19.3%
48%: activity, percent of control [14]
104%: remaining parasite growth % (stronger effect = lower value) [13]

COC(=O)[C@H]1[C@H]2C[C@@H]3c4[nH]c5cc(OC)ccc5c4CCN3C[C@H]2C[C@@H](OC(=O)c2cc(OC)c(OC)c(OC)c2)[C@@H]1OC
inactive: outcome [6] | Potency [7] | outcome [8] | outcome [9] | max response [10] -16.7% and -9.72% | outcome [2] | outcome [3] | Potency [4] | outcome [12]
active: Potency [11] 39.8 µM

COc1cc2c(cc1OC)-c1cc(=Nc3c(C)cc(C)cc3C)n(C)c(=O)n1CC2
inactive: outcome [6] | Potency [7] | outcome [8] | outcome [2] | outcome [3] | Potency [4]

COCCCC/C(=N\OCCN)c1ccc(C(F)(F)F)cc1
inactive: Potency [1] | outcome [6] | Potency [7] | outcome [8] | outcome [2] | outcome [3] | Potency [4] | max response [5] 20.1%

CCCC(C(=O)OCCN(CC)CC)(c1ccccc1)c1ccccc1
inactive: Potency [1] | outcome [6] | Potency [7] | outcome [8] | outcome [2] | outcome [3] | Potency [4] | max response [5] -0.916%

CCCCOCCOCCOCc1cc2c(cc1CCC)OCO2
inactive: outcome [9] | outcome [16] | max response [10] -10.7% and -4.66% | max response [11] -11.4% and -13.4% | outcome [12]

NC(=O)c1ncn([C@@H]2O[C@H](CO)[C@@H](O)[C@H]2O)c1O
inactive: outcome [6] | Potency [7] | outcome [8] | outcome [2] | outcome [3] | Potency [4] | max response [5] 13.6%

Nc1ncn([C@@H]2O[C@H](CO)[C@@H](O)[C@H]2O)c(=O)n1
137%: remaining proliferation (% of control), lower = more inhibition [15]
121%: activity, percent of control [14]
103%: remaining parasite growth % (stronger effect = lower value) [13]
inactive: outcome [6] | outcome [8] | outcome [9] | max response [10] -13.9% and 0.747% | outcome [2] | outcome [3] | Potency [4] | max response [5] -3.69% and 12.2% | outcome [12]

CCOC(=O)c1cnc2c(cnn2CC)c1NN=C(C)C
inactive: outcome [6] | Potency [7] | outcome [8] | outcome [2] | outcome [3] | Potency [4] | max response [5] 1.49% and 6.62%

c1cc(CN2CCCCC2)cc(OCCCNc2nc3ccccc3s2)c1
inactive: outcome [6] | Potency [7] | outcome [8] | outcome [2] | outcome [3] | Potency [4] | max response [5] -9.42%

COCC(=O)O[C@]1(CCN(C)CCCc2nc3ccccc3[nH]2)CCc2cc(F)ccc2[C@@H]1C(C)C
active: Potency [5] 2.64 µM and 1.41 µM
inactive: outcome [6] | Potency [7] | outcome [8] | outcome [2] | outcome [3] | Potency [4]
-2.7%: remaining parasite growth % (stronger effect = lower value) [13]
-1.39%: remaining proliferation (% of control), lower = more inhibition [15]
-0.639%: activity, percent of control [14]

CN(C)CC[C@@H](c1ccc(Br)cc1)c1ccccn1
inactive: outcome [2] | outcome [3] | Potency [4] | max response [5] -2.43% and 14.2%

CCCNC(C)C(=O)Nc1ccccc1C (stereo not drawn)
inactive: outcome [6] | Potency [7] | outcome [8] | outcome [2] | outcome [3] | Potency [4]

C[C@H](CS)C(=O)N1CCC[C@H]1C(=O)O
inactive: outcome [6] | Potency [7] | outcome [8] | outcome [2] | outcome [3] | Potency [4] | max response [5] -9.05% and 12%

C=CCc1ccccc1OCC(O)CNC(C)C (stereo not drawn)
inactive: outcome [6] | Potency [7] | outcome [8] | outcome [2] | outcome [3] | Potency [4] | max response [5] 17.2%

O=C(O)CN(CCN(CC(=O)O)CC(=O)O)CCN(CC(=O)O)CC(=O)O
inactive: outcome [6] | Potency [7] | outcome [8] | outcome [2] | outcome [3] | Potency [4] | max response [5] 13% and 27.1%

C#CCN(C)CCCOc1ccc(Cl)cc1Cl
inactive: outcome [6] | Potency [7] | outcome [2] | outcome [3] | Potency [4] | max response [5] -2.39% and 17.1%

Brc1c(NC2=NCCN2)ccc2nccnc12
inactive: outcome [6] | Potency [7] | outcome [8] | outcome [2] | outcome [3] | Potency [4]

From PubChem BioAssay (NCATS)
